Laboratory results: PubChem BioAssay AID1159580 (chemical genetic matrix, 2015)
About 2,000 (36%) of roughly 5,500 compounds were called active. Not shown: some 18% with an inconclusive outcome. Some of the results follow. Unmarked numbers belong to inactive results. No stated cut-off is given here; in the data, active means normalized growth mostly below about 0.91 (no sharp cut-off); inconclusive means no clear call, values can overlap the other calls; inactive means mostly above about 0.92.

Assay: chemical genetic growth profiling, strain panel (AID 1159580);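 further: tested at 20 µM; growth read once vehicle control cultures reached saturation at 30 °C; 1 = growth at the plate median or of vehicle wells; lower values mean less growth of the strain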
Conditions: S. cerevisiae deletion strains, growth OD
[1] = locus YHR030C, strain SLT2, hits give low values

Q: For COC(=O)C1=C(C)NC(C)=C(C(=O)OC)C1c1ccc(-c2ccsc2C(=O)OC)o1, which normalized growth (locus YAL013W, strain DEP1, hits give low values) is on record?
A: Its normalized growth is 1.

Q: And the normalized growth (locus YBR229C, strain ROT2, hits give low values)?
A: Its normalized growth is 1.

Q: What about the normalized growth (locus YCL061C, strain MRC1, hits give low values) of the same compound?
A: The normalized growth was 0.989.

Q: And the normalized growth (locus YDL101C, strain DUN1, hits give low values)?
A: Its normalized growth is 1.

Q: What about the normalized growth (locus YDR150W, strain NUM1, hits give low values) of the same compound?
A: The normalized growth was 0.941.

Q: What about the normalized growth (locus YEL061C, strain CIN8, hits give low values) of the same compound?
A: The normalized growth was 1.03.

Q: What about the normalized growth (locus YGR078C, strain PAC10, hits give low values) of the same compound?
A: Its normalized growth is 0.994.

Q: And the normalized growth [1]?
A: The normalized growth was 1.05.

Q: What about the normalized growth (locus YHR087W, strain rtc3, hits give low values) of the same compound?
A: The normalized growth was 0.985.

Q: And the normalized growth (locus YJL187C, strain SWE1, hits give low values)?
A: Its normalized growth is 1.01.

Q: What about the normalized growth (locus YJR043C, strain POL32, hits give low values) of the same compound?
A: Its normalized growth is 0.994.

Q: What about the normalized growth (locus YJR075W, strain HOC1, hits give low values) of the same compound?
A: Its normalized growth is 0.946.

Q: What about the normalized growth (locus YLR039C, strain RIC1, hits give low values) of the same compound?
A: Its normalized growth is 1.05.

Q: What about the normalized growth (locus YLR058C, strain SHM2 (second series), hits give low values) of the same compound?
A: Its normalized growth is 0.999.

Q: What about the normalized growth (locus YLR085C, strain ARP6, hits give low values) of the same compound?
A: The normalized growth was 0.992.

Q: And the normalized growth (locus YLR262C, strain YPT6, hits give low values)?
A: The normalized growth was 0.999.

Q: And the normalized growth (locus YML094W, strain GIM5, hits give low values)?
A: Its normalized growth is 1.01.

Q: What about the normalized growth (locus YMR219W, strain ESC1, hits give low values) of the same compound?
A: Its normalized growth is 1.

Q: What about the normalized growth (locus YMR263W, strain SAP30, hits give low values) of the same compound?
A: Its normalized growth is 1.

Q: What about the normalized growth (locus YMR307W, strain GAS1, hits give low values) of the same compound?
A: Its normalized growth is 0.968.

Q: And the normalized growth (locus YNL153C, strain GIM3, hits give low values)?
A: Its normalized growth is 0.99.

Q: And the normalized growth (locus YNL298W, strain CLA4 (second series), hits give low values)?
A: Its normalized growth is 1.06.

Q: What about the normalized growth (locus YNL322C, strain KRE1, hits give low values) of the same compound?
A: Its normalized growth is 0.991.

Q: And the normalized growth (locus YNR030W, strain Alg12, hits give low values)?
A: Its normalized growth is 1.02.

Q: What about the normalized growth (locus YOL006C, strain TOP1, hits give low values) of the same compound?
A: The normalized growth was 1.06.

Q: And the normalized growth (locus YPL055C, strain LGE1, hits give low values)?
A: Its normalized growth is 0.898.

Q: And the normalized growth (locus YPL241C, strain CIN2, hits give low values)?
A: Its normalized growth is 0.862.

Q: What about the normalized growth (locus YPR135W, strain CTF4, hits give low values) of the same compound?
A: Its normalized growth is 1.

Q: With COC(=O)c1sccc1-c1ccc(/C=C/[N+](=O)[O-])o1 as the compound, how does the normalized growth (locus YBL105C, strain PKC1, hits give low values) read?
A: The normalized growth was 0.964.

Q: What about the normalized growth (locus YBR135W, strain CKS1, hits give low values) of the same compound?
A: The normalized growth was 0.96.

Q: And the normalized growth (locus YBR136W, strain MEC1, hits give low values)?
A: Its normalized growth is 0.968.

Q: What about the normalized growth (locus YBR160W, strain CDC28, hits give low values) of the same compound?
A: The normalized growth was 0.952.

Q: And the normalized growth (locus YDL017W, strain CDC7, hits give low values)?
A: The normalized growth was 0.974.

Q: What about the normalized growth (locus YDL028C, strain MPS1, hits give low values) of the same compound?
A: The normalized growth was 0.959.

Q: What about the normalized growth (locus YDL108W, strain KIN28, hits give low values) of the same compound?
A: Its normalized growth is 0.965.

Q: What about the normalized growth (locus YDL214C, strain PRR2, hits give low values) of the same compound?
A: The normalized growth was 0.126 (active).

Q: And the normalized growth (locus YDR052C, strain DBF4, hits give low values)?
A: The normalized growth was 0.981.

Q: And the normalized growth (locus YDR226W, strain ADK1, hits give low values)?
A: Its normalized growth is 0.961.

Q: And the normalized growth (locus YDR477W, strain SNF1, hits give low values)?
A: Its normalized growth is 0.518 (active).

Q: What about the normalized growth (locus YER123W, strain YCK3, hits give low values) of the same compound?
A: Its normalized growth is 0.155 (active).

Q: And the normalized growth (locus YER133W, strain GLC7, hits give low values)?
A: Its normalized growth is 0.121 (active).

Q: What about the normalized growth (locus YFL009W, strain cdc4, hits give low values) of the same compound?
A: The normalized growth was 0.718 (active).

Q: What about the normalized growth (locus YFR003C, strain YPI1, hits give low values) of the same compound?
A: Its normalized growth is 0.966.

Q: And the normalized growth (locus YFR019W, strain FAB1, hits give low values)?
A: The normalized growth was 0.154 (active).

Q: And the normalized growth (locus YFR028C, strain CDC14, hits give low values)?
A: The normalized growth was 0.978.

Q: And the normalized growth (locus YGR040W, strain KSS1, hits give low values)?
A: The normalized growth was 0.551 (active).

Q: And the normalized growth (locus YGR052W, strain FMP48, hits give low values)?
A: Its normalized growth is 0.268 (active).

Q: And the normalized growth (locus YGR092W, strain DBF2, hits give low values)?
A: Its normalized growth is 0.874.

Q: What about the normalized growth [1] of the same compound?
A: The normalized growth was 0.0849 (active).

Q: What about the normalized growth (locus YHR079C, strain IRE1, hits give low values) of the same compound?
A: The normalized growth was 0.113 (active).

Q: What about the normalized growth (locus YHR082C, strain KSP1, hits give low values) of the same compound?
A: The normalized growth was 0.178 (active).

Q: And the normalized growth (locus YHR205W, strain SCH9, hits give low values)?
A: The normalized growth was 0.509 (active).

Q: And the normalized growth (locus YIL147C, strain SLN1, hits give low values)?
A: Its normalized growth is 0.964.

Q: What about the normalized growth (locus YJL095W, strain BCK1, hits give low values) of the same compound?
A: The normalized growth was 0.126 (active).

Q: What about the normalized growth (locus YJL128C, strain PBS2, hits give low values) of the same compound?
A: The normalized growth was 0.907.

Q: And the normalized growth (locus YJL157C, strain FAR1, hits give low values)?
A: Its normalized growth is 0.14 (active).

Q: And the normalized growth (locus YJR016C, strain ILV3, hits give low values)?
A: Its normalized growth is 0.974.

Q: And the normalized growth (locus YJR066W, strain TOR1 (second series), hits give low values)?
A: The normalized growth was 0.0869 (active).

Q: What about the normalized growth (locus YJR066W, strain TOR1, hits give low values) of the same compound?
A: The normalized growth was 0.103 (active).

Q: What about the normalized growth (locus YKL048C, strain ELM1, hits give low values) of the same compound?
A: Its normalized growth is 0.939.

Q: And the normalized growth (locus YKL067W, strain YNK1, hits give low values)?
A: The normalized growth was 0.185 (active).

Q: What about the normalized growth (locus YKL101W, strain HSL1, hits give low values) of the same compound?
A: The normalized growth was 0.886.

Q: What about the normalized growth (locus YKL203C, strain TOR2, hits give low values) of the same compound?
A: The normalized growth was 0.893.

Q: And the normalized growth (locus YLR113W, strain HOG1, hits give low values)?
A: The normalized growth was 0.181 (active).

Q: What about the normalized growth (locus YLR133W, strain CKI1, hits give low values) of the same compound?
A: The normalized growth was 0.638 (active).

Q: What about the normalized growth (locus YLR403W, strain SFP1, hits give low values) of the same compound?
A: The normalized growth was 0.517 (active).

Q: What about the normalized growth (locus YML070W, strain DAK1, hits give low values) of the same compound?
A: Its normalized growth is 0.111 (active).

Q: What about the normalized growth (locus YMR205C, strain PFK2 (second series), hits give low values) of the same compound?
A: Its normalized growth is 0.704 (active).

Q: And the normalized growth (locus YNL006W, strain LST8, hits give low values)?
A: Its normalized growth is 0.958.

Q: And the normalized growth (locus YNL020C, strain ARK1, hits give low values)?
A: Its normalized growth is 0.702 (active).

Q: And the normalized growth (locus YNL183C, strain NPR1, hits give low values)?
A: The normalized growth was 0.0989 (active).

Q: What about the normalized growth (locus YNL207W, strain RIO2, hits give low values) of the same compound?
A: The normalized growth was 0.977.

Q: And the normalized growth (locus YNL307C, strain MCK1 (second series), hits give low values)?
A: The normalized growth was 0.823.

Q: What about the normalized growth (locus YOL136C, strain PFK27, hits give low values) of the same compound?
A: Its normalized growth is 0.107 (active).

Q: And the normalized growth (locus YOR061W, strain CKA2, hits give low values)?
A: The normalized growth was 0.729.

Q: What about the normalized growth (locus YOR119C, strain RIO1, hits give low values) of the same compound?
A: Its normalized growth is 0.875.

Q: What about the normalized growth (locus YOR231W, strain MKK1, hits give low values) of the same compound?
A: The normalized growth was 0.135 (active).

Q: And the normalized growth (locus YOR329C, strain SCD5, hits give low values)?
A: The normalized growth was 0.965.

Q: What about the normalized growth (locus YPL031C, strain PHO85, hits give low values) of the same compound?
A: The normalized growth was 0.25 (active).

Q: And the normalized growth (locus YPL153C, strain RAD53, hits give low values)?
A: Its normalized growth is 0.0913 (active).

Q: What about the normalized growth (locus YPL204W, strain HRR25, hits give low values) of the same compound?
A: Its normalized growth is 0.091 (active).

Q: What about the normalized growth (locus YPL209C, strain IPL1, hits give low values) of the same compound?
A: The normalized growth was 0.969.

Q: What about the normalized growth (locus YPL256C, strain CLN2, hits give low values) of the same compound?
A: The normalized growth was 0.147 (active).

Q: What about the normalized growth (locus YPR025C, strain CCL1, hits give low values) of the same compound?
A: The normalized growth was 0.955.

Q: What about the normalized growth (locus YPR106W, strain ISR1, hits give low values) of the same compound?
A: The normalized growth was 0.959.

Q: What about the normalized growth (locus YPR111W, strain DBF20, hits give low values) of the same compound?
A: The normalized growth was 0.961.

Q: What about the normalized growth (strain NNK1, hits give low values) of the same compound?
A: Its normalized growth is 0.963.
